Compound activity as filed in PubChem.
This is one part of a sample in which hits are shown more often than they occur.
Pf Dd2 inh = inhibitors of Plasmodium falciparum Dd2 growth. P. falciparum Dd2 growth, SYBR Green, 72 h. Potency, µM (highest dose often 28.9 µM), most hits filed as inhibitors. 120,000 tested, 4.3% active; active = well fitted inhibition curve with a large enough effect; also: nearly all actives have a fitted effect of over 65% in size
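Infected erythrocytes (Dd2, 0.3% parasitemia, 2.5% hematocrit final) are added to compound in RPMI-1640/Albumax II medium, grown 72 h at 37C in low oxygen, then lysed with saponin/Triton-X containing SYBR Green and read by fluorescence.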
Numbers stand for hits; – = inactive; [ ] = another dose, or the depositor's remark.

SMILES | Pf Dd2 inh
COc1ccc(Cl)cc1NC(=O)Cn1c(-c2ccc(F)cc2)nc(C)c(CCO)c1=O | 14µM
COc1ccc(Cn2c(C(=O)O)c(CNCc3ccc(SC)cc3)c3ccc(OC)cc32)cc1 | 7.9µM
O=C(c1cccc(F)c1)N1CCOc2ccc(CN3CCc4ccccc4C3)cc2C1 | 7.9µM
COc1ccc(-n2c(=O)c3c(n2Cc2ccccc2)CN(C(=O)C(C)C)CC3)cc1 | –
Cc1cccc(NC(=O)N2CC(=O)Nc3sc4c(c3C2c2ccccc2)CCCC4)c1C (stereo not given) | 11µM
CC(C)N1C(=O)CO[C@H](c2ccc(NC(=O)c3ccco3)cc2)[C@H]1CO | –
Cc1cnc(CC2CCN(C(=O)c3ccco3)CC2)n1CC1CC1 | –
CC(C)(C)OC(=O)N1CCC(c2c(C(=O)NCCN3CCC(Cc4ccccc4)CC3)cnn2-c2ccc(F)cc2)CC1 | 1.6µM
Cn1cc(S(=O)(=O)c2cccc(Cl)c2)c(=O)c2cc(F)c(N3CCCCC3)cc21 | –
CN1CC(=O)N(C2CNC2)Cc2c(NC3CC3)ncnc21 | –
CCn1cnnc1-c1nn(C)c2c1CN(C(=O)CCC(=O)N1CC(=O)Nc3ccccc31)CC2 | –
Cc1cccc(-c2nocc2CCC(=O)NCc2ccccc2F)c1 | –
FC(F)Oc1ccccc1CN1CCCC12CCN(c1ncccn1)CC2 | –
Cc1nc(CCC(=O)N2CCCC(c3nccn3CCCN(C)C)C2)n[nH]1 (stereo not given) | –
O=C1CCN(S(=O)(=O)c2ccccc2)CCCN(Cc2cccc3[nH]ccc23)CCN1 | 7.9µM
COC[C@H]1CCCN1C(=O)C[C@@H]1O[C@H](CNC(=O)Nc2cccc(F)c2)[C@@H](O)[C@H]1O | –
Cc1nc2c(c(-c3ccc(Cl)cc3)n1)CN([S+](=O)([O-])c1c(C)noc1C)CC2 | –
CN(Cc1ccc(-c2ccccc2)cc1)C(=O)c1cccc(Cl)c1 | –
COc1cccc(CN2CCOC[C@H](Oc3cccnc3)C2)c1 | –
Clc1ccc(-c2noc3ncnc(NCCCN4CCN(c5ccccc5)CC4)c23)cc1 | 11µM
CCc1ccccc1S(=O)(=O)N1C[C@@H](F)C[C@H]1C(=O)N1CCCCC1 | –
Cc1cc(C)cc(NC(=O)N2CCCC(Cn3cnc4cccnc43)C2)c1 (stereo not given) | –
Cc1cccc(OCC(=O)c2ccc3c(c2)N(C(C)C(=O)Nc2ccccc2)C(=O)CO3)c1C (stereo not given) | –
COc1ccc(-c2nc(C)nc3c2CN(C(=O)c2ccccc2)CC3)cc1 | –
c1cncc(Nc2cc3c(cn2)CN(Cc2ccsc2)CCN3)c1 | 8.91µM
SMILES | Pf Dd2 inh
COc1ccc(CN2C(=O)CO[C@H](c3ccc(NC(=O)Nc4ccccc4)cc3)[C@H]2CO)cc1 | –
c1ccc(CN2CCC[C@H]2c2nc(-c3ccnc(N4CCOCC4)c3)no2)cc1 | 13µM
C[C@@H]1CN(C(=O)NCc2ccco2)C[C@H]1c1nc(-c2ccncc2)no1 | –
CNC(=O)[C@@H]1C[C@H](Oc2cccnc2)CN1C(=O)c1ccc(Cc2c(C)noc2C)o1 | –
Cc1cc(F)ccc1NC(=O)CN1C(=O)NC2(CCS(=O)(=O)CC2)C1=O | –
O=C1CC(c2ccccc2)N(C(=O)C2CC2)CCCN(S(=O)(=O)c2cccnc2)CCN1 (stereo not given) | –
CN1c2cc(C(=O)N3CCN(c4ccc(F)cc4)CC3)ccc2C(=O)N2CCCCCC21 (stereo not given) | –
Cn1c(=O)c2c(nc(SCC(=O)Nc3ccc(F)cc3F)n2Cc2ccccc2)n(C)c1=O | –
Cc1noc(C)c1-c1cc2c(c(-c3cccnc3)c1)C(=O)N(C)C2 | –
O=C(Cn1nc(-c2ccc(Cl)cc2)c2ccccc2c1=O)Nc1cccc(C(F)(F)F)c1 | –
Cc1ccccc1C(=O)Nc1ccc([C@H]2OCC(=O)N(CC(C)C)[C@@H]2CO)cc1 | –
COCC(=O)N1CCC2(CC1)CC(N(C(=O)c1ccccc1)C1CC1)CCO2 (stereo not given) | –
COC[C@H]1CCCN1Cc1nc(C2(O)CCN(CC(C)C)CC2)cs1 | –
COc1ccc(C(=O)NCC2c3cc(OC)c(OC)cc3CCN2C(=O)Nc2ccccc2F)cc1 (stereo not given) | –
CC(C)(C)c1coc([C@@H]2COCCN2Cc2cnc[nH]2)n1 | –
CC(C)(C)C(=O)Nc1nc2c(s1)C[C@@H]1[C@](C)(CO)[C@H](O)CC[C@@]1(C)[C@@H]2CC(=O)NCCN1CCOCC1 | –
CNC(=O)[C@@H]1CN(C(=O)c2cc(Cl)ccc2F)C[C@H]1COC | –
O=C(CN1CC2CC(C1)[C@H]1CCCC(=O)N1C2)NCCCN1CCOCC1 (stereo not given in full) | –
O=C(O)c1ccccc1C(=O)NC[C@H]1Cn2c(-c3ccc(F)cc3)cnc2CO1 | –
COc1ccccc1-c1noc(CCCC(=O)N2CCc3nc[nH]c3C2)n1 | –
CCCC(=O)N1CC(=O)Nc2ccc(Cl)cc2C1c1ccccc1 (stereo not given) | –
N#Cc1ccc(N2CCCn3nc(CCC(=O)N4CCCC4)cc3C2)nc1 | –
Cc1cc(C(=O)N2CC(F)(F)C[C@H]2c2nnc(C)o2)on1 | –
COc1ccccc1C1C=C(c2ccc(Cl)cc2)Nc2nc(-c3ccc(Cl)cc3)nn21 (stereo not given) | 2.8µM
O=C1CCCN1CCCN1C(=O)[C@@H]2C[C@@H](O)CN2C2(CN(C3COC3)C2)C1=O | –
SMILES | Pf Dd2 inh
O=C(Nc1cc(Cl)cc(Cl)c1)c1ccc(F)c(S(=O)(=O)N2CCCC2)c1 | –
Cc1cccc(N2CCN(C(=O)c3ccc4c(c3)N(C)C3CCCCCN3C4=O)CC2)c1 (stereo not given) | 8.91µM
Cc1cc(C(=O)N2CCC3(CC2)C(=O)N(C)c2ccccc23)nn1C | –
CCc1cc(C(=O)N2CCC3(CC2)CC(c2ccccc2)C(=O)N3)cs1 (stereo not given) | –
CC(C)c1ccc(NC(=O)c2ccc(F)c(S(=O)(=O)N3CCCC3)c2)cc1 | –
CC(C)CNC(=O)C1CCN(C(=O)N2CC3CC(C2)[C@H]2CCCC(=O)N2C3)CC1 (stereo not given in full) | –
COc1ccccc1CC(=O)N1C[C@H](c2nc(-c3ccncc3)no2)[C@@H](C)C1 | –
CC1(C)NC(=O)N(CC(=O)NC2CC(c3cc(=O)[nH]c(N)n3)C2)C1=O (stereo not given) | –
COc1ccc(-c2cc(C[C@H]3CNCC[C@H]3CC(=O)N3CCC(Cc4ccccc4)CC3)no2)cc1 | 7.9µM
O=C(CC(F)(F)F)N1CCOc2ccc(CN3CCc4ccccc4C3)cc2C1 | –
CN(C)C[C@@H]1CN(C)C[C@H]1NC(=O)c1ccccc1OC(F)(F)F | –
COCc1ccc2c(c1)c(OC(C)(C)C(=O)NCCCn1ccnc1)nn2Cc1cccnc1 | –
Cc1ccc(C(=O)N2CCC(n3c(=O)[nH]c4ccccc43)CC2)cc1 | –
CCOc1ccccc1CN1CCC2(CCN(C(C)=O)CC2)Oc2ccccc21 | –
CCc1cccc(CC)c1NC(=O)C1CCC(CNS(=O)(=O)c2cccc3nsnc23)CC1 (stereo not given) | 3.16µM
CCOC(=O)C1(Cc2cccc(Cl)c2)CCCN(C(=O)c2csc(C(C)=O)c2)C1 (stereo not given) | –
Cc1c(C(=O)Nc2ccccc2Cl)oc2ccc(S(=O)(=O)N3CCCCCC3)cc12 | –
CC(C)(C)OC(=O)N1CCC(c2c(C(=O)Nc3ccc4c(c3)OCCO4)cnn2-c2ccc(Cl)cc2)CC1 | 7.1µM
Cc1ccc(Nc2c(-c3cccc(Cl)c3)nc3cccc(C)n23)cc1 | –
